These sequences were tested on RARb:RXRa (NR concentration 270 nM, RXRa partner concentration 90 nM) (assay: PBM binding z-score (relative to random genomic background probes); higher = stronger binding; sequences stand for … in GC…GCGATTGACAGCGTAGAATGAAGG).
How it was run: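 Custom Agilent 4×180K protein-binding microarrays carried double-stranded probes. Their 34-nt variable regions held direct-repeat seeds, single-nucleotide variants, half-site ablations and random human genomic background sequences. Arrays were incubated 1 h with ligand-free nuclear receptor dimers in PBS pH 7.4, 2% milk, 0.02% Triton X-100, 1 mM DTT, 0.2 mg/mL BSA and 0.4 mg/ml salmon testes DNA. Antibodies against each partner (one per run) detected binding, and scanned fluorescence was regression-normalized. Binding z-scores use random background probes as reference.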

**Q.** TAGCCTAGGTCATGGGCTAGTATACCACGCGAAC was tested. Which PBM binding z-score did it give?
**A.** Its PBM binding z-score is 3.86.

**Q.** For TCAGACAGGTGATGGTAACTCAGGTACGCAGTCG, which PBM binding z-score is on record?
**A.** The PBM binding z-score was 0.566.

**Q.** How did the PBM binding z-score turn out when GTACCAAGGAGAATAGGTCGTTGATGAGTAGGCG was run?
**A.** The PBM binding z-score was 0.136.

**Q.** For TATCCTAGGTCATGGGCCAGTATACCACGCGAAC, which PBM binding z-score is on record?
**A.** The PBM binding z-score was 4.06.

**Q.** How did the PBM binding z-score turn out when CGAACTAGGTCATTGAGAGGACAGTGAATAGTAA was run?
**A.** The PBM binding z-score was 3.74.

**Q.** With TTACCAAGGTGAGCTGAGGTCGTTGATCCAACTC as the sequence, how does the PBM binding z-score read?
**A.** Its PBM binding z-score is 1.93.

**Q.** How did the PBM binding z-score turn out when TTACCAAGGTTAGCTGAGGTCGTTGATCCAACTC was run?
**A.** The PBM binding z-score was 2.1.

**Q.** How did the PBM binding z-score turn out when CCTTACGGGTCACAGACAGGTTATAGCATTTGGA was run?
**A.** The PBM binding z-score was 4.01.

**Q.** How did the PBM binding z-score turn out when TCGAGTAGGTTAGTCGGGGCAATCAGCCAACATA was run?
**A.** The PBM binding z-score was 0.473.

**Q.** With GCTTGTAGAACAAGGTTAAGAAAGACTAAGCTAA as the sequence, how does the PBM binding z-score read?
**A.** Its PBM binding z-score is 0.679.

**Q.** With TCATAGAGGTAATACAGGTGAAAGTCGGCATCTA as the sequence, how does the PBM binding z-score read?
**A.** The PBM binding z-score was 0.478.

**Q.** GCTGCTAAGTCAGGTTGGTCAGCTAACGGGTACG was tested. Which PBM binding z-score did it give?
**A.** The PBM binding z-score was -0.0361.

**Q.** For CGTCCAAGGTCAGAAGGTCAGTGAAAGCGACGTG, which PBM binding z-score is on record?
**A.** Its PBM binding z-score is 5.45.

**Q.** How did the PBM binding z-score turn out when TCTATTAGTTGAAGGGCAACCGGCGAGTCCGTTT was run?
**A.** The PBM binding z-score was 1.74.

**Q.** ATCTCTAGGTTACCAAGTTCAGTGAATGCCGAAC was tested. Which PBM binding z-score did it give?
**A.** The PBM binding z-score was 2.31.

**Q.** How did the PBM binding z-score turn out when CGTCCAAGGTCAATGCTAGGTCCGTGAAAGCATT was run?
**A.** Its PBM binding z-score is 4.91.

**Q.** For CTACCAAGGGGAACAAGGTCGTTGATTACTATTC, which PBM binding z-score is on record?
**A.** The PBM binding z-score was 0.601.

**Q.** For CCTTACGGGCCACTGACAGGTTATAGCATTTGGA, which PBM binding z-score is on record?
**A.** Its PBM binding z-score is 0.69.

**Q.** Which PBM binding z-score does the source give for TCAAGTTGGTCAAAGGTCACACACTCGAAATGCG here?
**A.** The PBM binding z-score was 5.12.

**Q.** TCTATTAGTTGATTGGGGCAACCGAAACAGCGGA was tested. Which PBM binding z-score did it give?
**A.** Its PBM binding z-score is 1.03.

**Q.** Which PBM binding z-score does the source give for ATATGTAGGTTACATCCGTGTCATTCAGGCTATG here?
**A.** The PBM binding z-score was 1.28.

**Q.** With GCAGACCGGTGAAACGCAGGTAACTCAGGGTGGC as the sequence, how does the PBM binding z-score read?
**A.** The PBM binding z-score was -0.191.

**Q.** With CCAGACAGGTGAAAGGTAACTTAGTCTGGTACGC as the sequence, how does the PBM binding z-score read?
**A.** The PBM binding z-score was 1.15.

**Q.** Which PBM binding z-score does the source give for GCTAGCTGGTCAGTAAAAGGTCACACACCGGTCG here?
**A.** Its PBM binding z-score is 4.23.

**Q.** How did the PBM binding z-score turn out when ATCTCTAGGTAAGACTCAGTTCAGTTAAGAACGC was run?
**A.** Its PBM binding z-score is 0.431.

**Q.** With TCATATAGATAAACAGGTGAAAGTCCGTAAGTTA as the sequence, how does the PBM binding z-score read?
**A.** Its PBM binding z-score is 0.536.

**Q.** TCGAGTATGTTAGTCGGGGCATTCAGCCAACATA was tested. Which PBM binding z-score did it give?
**A.** Its PBM binding z-score is 0.204.

**Q.** Which PBM binding z-score does the source give for CGTCCAAGGTCAGCAGGTCAATGAAAGCGACGTG here?
**A.** Its PBM binding z-score is 5.24.

**Q.** How did the PBM binding z-score turn out when CTCGAAAGGTCGGTTGAGGTGAGTATCCGGATAA was run?
**A.** Its PBM binding z-score is 3.18.

**Q.** For CCAAGTAGGTTATGGGGCATTCAGGCAACGGTGA, which PBM binding z-score is on record?
**A.** The PBM binding z-score was 1.05.

**Q.** Which PBM binding z-score does the source give for AGAATGAGGATATACGTAGATCAGGGAAGAAAGT here?
**A.** Its PBM binding z-score is -0.448.

**Q.** With CCTTACGGGTCAAGGGTATAGCACGGGTGGTACG as the sequence, how does the PBM binding z-score read?
**A.** The PBM binding z-score was 3.98.

**Q.** CAAACTAGGTCACCGAGGTCAAAGTCCGTGCGTA was tested. Which PBM binding z-score did it give?
**A.** The PBM binding z-score was 5.18.

**Q.** TGTCAAAGTTCAAAGGTAACCTAAGTATCCACAC was tested. Which PBM binding z-score did it give?
**A.** The PBM binding z-score was 5.09.

**Q.** How did the PBM binding z-score turn out when ACTATTAGTTGACTTAGGGCGACCGATACGACGC was run?
**A.** Its PBM binding z-score is 0.512.

**Q.** With TTACCAAGGTTAAGGTCGTTGATCCCTCTGTAGA as the sequence, how does the PBM binding z-score read?
**A.** Its PBM binding z-score is 3.04.

**Q.** Which PBM binding z-score does the source give for GCAGACAGGGGAAACGCAGGTAACTCAGGGTGGC here?
**A.** The PBM binding z-score was -0.337.

**Q.** For GCTAGCAGGCCATTTGGGTCACTCTATGACGGGC, which PBM binding z-score is on record?
**A.** Its PBM binding z-score is 1.27.

**Q.** Which PBM binding z-score does the source give for ATCTCTAGCTAAGACTCAGTTCAGTGAAGAACGC here?
**A.** The PBM binding z-score was 0.0718.

**Q.** With ATCTCTAGGTAACAAGTTCAGTCAAAGAGAGGAC as the sequence, how does the PBM binding z-score read?
**A.** The PBM binding z-score was 1.62.

Reference: the supplement of paper PMC6555819
